# Data published in PubChem BioAssay (EPA / NIEHS).
# Where “and” joins values, the source holds several entries; their conditions need not be identical. Equal entries are not always repeated. Records with an inconclusive call do not appear. Calls of active or inactive are those of the source. Rule for the calls: active = hit-call score of the fitted dose curve at least 0.9, where 1 is the maximum; inconclusive = response in the unintended direction; inactive = score below 0.9.
# Biological target: Cellular tumor antigen p53 (Homo sapiens) (UniProt P04637)
# Sequence (P04637 whole entry, looked up): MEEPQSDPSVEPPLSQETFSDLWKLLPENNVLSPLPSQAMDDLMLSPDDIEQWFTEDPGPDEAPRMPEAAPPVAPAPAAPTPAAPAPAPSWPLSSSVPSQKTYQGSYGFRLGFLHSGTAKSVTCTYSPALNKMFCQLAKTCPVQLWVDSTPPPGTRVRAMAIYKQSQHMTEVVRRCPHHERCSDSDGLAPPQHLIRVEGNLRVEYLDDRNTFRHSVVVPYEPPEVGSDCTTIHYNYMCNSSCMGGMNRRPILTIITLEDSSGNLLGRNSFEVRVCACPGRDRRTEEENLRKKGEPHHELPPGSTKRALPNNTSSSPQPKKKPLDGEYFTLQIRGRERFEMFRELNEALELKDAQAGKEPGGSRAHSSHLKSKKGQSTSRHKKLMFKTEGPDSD
# Experiment: TOX21_p53_BLA_p2_ratio: Tox21 HCT-116 p53 Agonism Beta-lactamase Assay, Ratio, Phase 2 (AID 2283592)
# Method in brief: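 Human colon HCT116 cells with an inducible p53 beta-lactamase reporter are exposed to test chemicals for 16 h at 37C. Reporter induction is read as the 460/530 nm emission ratio after CCF4-AM loading, normalized to DMSO.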
SMILES,outcome,AC50
C[N+]1(C)[C@@H]2CC[C@H]1CC(OC(=O)c1c[nH]c3ccccc13)C2 (stereo partly drawn),inactive,–
FC(F)OC(F)(F)C(F)Cl (stereo not drawn),inactive,–
C[C@]1(O)CC[C@H]2[C@@H]3CCC4=CC(=O)CC[C@]4(C)[C@@]3(F)[C@@H](O)C[C@@]21C,inactive,–
CC(N)=S,inactive,–
CCSCc1ccccc1OC(=O)NC,inactive,–
CNC(C)CC1CCCCC1 (stereo not drawn),inactive,–
COC1=CC=C2[C@H]3Cc4ccc(OC)c5c4[C@@]2(CCN3C)[C@H]1O5,inactive,–
Cc1cnc[nH]1,inactive,–
CCCCCCCCCCCCCCCCn1cc[n+](C)c1,–,51.5 µM (active) and 29.9 µM (active) and 17.5 µM (active)
COc1ccc(C(=O)N2CCCC2=O)cc1,inactive,–
CNN,inactive,–
Cc1ccc(-c2nc3ccc(C)cn3c2CC(=O)N(C)C)cc1,inactive,–
CCBr,inactive,–
CCN(CCO)CCn1c(Cc2ccccc2)nc2c1c(=O)n(C)c(=O)n2C,inactive,–
C[C@H]1CCC[C@H](O)CCCCCc2cc(O)cc(O)c2C(=O)O1,inactive,–
CCCCc1ccc(C(=O)O)nc1,inactive,–
C=C[C@H]1CN2CC[C@H]1C[C@H]2[C@H](OC(=O)OCC)c1ccnc2ccc(OC)cc12,inactive,–
C=C(C#N)CCC#N,inactive,–
Brc1c(Br)c(Br)c(Br)c(Br)c1Br,inactive,–
C=C(Cl)CSC(=S)N(CC)CC,inactive,–
COc1ccc2c(c1)C13CCCC[C@@H]1C(C2)N(C)CC3 (stereo partly drawn),inactive,–
Cc1ccc2c(c1)[C@]13CCCC[C@@H]1[C@H](C2)N(C)CC3,inactive,–
Cc1nc(N)nc(N)n1,inactive,–
